Test results reported in PubChem BioAssay.
The source made the active and inactive calls.

Experiments:
[1] = tested on: PRMT1 (protein arginine N-methyltransferase 1); experiment: PRMT1 binders on small-molecule microarrays, primary screen, biochemical, small-molecule microarray, 635 nm fluorescence (AID 1088); conditions: small-molecule microarray binding, higher = more signal;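 note: binding of Prmt1 protein to compounds spotted on small-molecule microarray slides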
[2] = yeast growth modulation, basal conditions, primary screen, YJM789 clinical isolate, OD600, 24 h (AID 1089);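 note: growth of clinical yeast isolate S. cerevisiae YJM 789 seeded 1000 cells per well; test concentration not given here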; conditions: S. cerevisiae YJM789 growth, higher = more signal, called active from +8 up or from −8 down
[3] = fission yeast growth modulation, primary screen, strain 972, OD600, 24 h, no modulator (AID 1090);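 note: basal condition with compound alone and no growth modifier present; test concentration not given here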; conditions: S. pombe 972 growth, higher = more signal, called active from +8 up or from −8 down
[4] = S. cerevisiae growth modulation with rapamycin, primary screen, strain BY4716, OD600, 96 h (AID 1091); conditions: higher = more signal, called active from +8 up or from −8 down; note: test concentration not given here
[5] = biological target: Torsin-1A-interacting protein 2 (Homo sapiens) (UniProt Q8NFQ8); experiment: LULL1 binders on small-molecule microarray, primary screen, cell lysate, human LULL1 lysate, 635/667 nm fluorescence (AID 1092); conditions: hLULL1 lysate binding, 635 nm fluorescence, higher = more signal;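 note: probe is lysate of COS7 cells overexpressing human LULL1; score merges per-feature 667 nm fluorescence with signal-to-noise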
[6] = E. coli growth modulation, two-sided OD650, primary screen, E. coli filamentation project, strain DRC41, 24 h (AID 1093); conditions: OD650, 24 h, higher = more signal, called active from +8 up or from −8 down;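 note: MC1000 strain lacking acrAB efflux and sulA so SOS filamentation is blocked; test concentration not given here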
[7] = small-molecule microarray binders of probe aLefty2, primary screen, biochemical, biotinylated probe, 635/667 nm fluorescence (AID 1094); conditions: higher = more signal;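 note: score merges spot fluorescence near 667 nm with spot signal-to-noise ratio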
[8] = tested on: Noggin (protein binding on small-molecule microarray); experiment: Noggin binders on small-molecule microarray, primary screen, biochemical, 635/667 nm fluorescence (AID 1095); conditions: 635 nm fluorescence, higher = more signal;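 note: score merges 667 nm feature fluorescence with signal to noise over triplicate slides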
[9] = biological target: Neurogenic locus notch homolog protein 3 (Homo sapiens) (UniProt Q9UM47); experiment: NOTCH3 binders on small-molecule microarray, primary screen, biochemical, 635/667 nm fluorescence (AID 1096); conditions: NOTCH3 binding, 635 nm fluorescence, higher = more signal
[10] = small-molecule microarray binders of probe aEGFR, primary screen, biochemical, biotinylated probe, 635/667 nm fluorescence (AID 1097); conditions: higher = more signal;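 note: probe is a biotinylated anti-EGFR antibody binding compounds printed on slides; score combines fluorescence near 667 nm and signal to noise of each spot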
[11] = tested on: Plasmodium falciparum Sir2 (PF13_0152, Sir2A); experiment: pfSir2 binders on small-molecule microarrays, primary screen, biochemical, small-molecule microarray, 635 nm fluorescence (AID 1098); conditions: small-molecule microarray binding, fluorescence 635 nm; higher = more signal;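 note: score merges spot fluorescence intensity with its signal-to-noise ratio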
[12] = small-molecule microarray binders of probe aDKK1, primary screen, biochemical, biotinylated probe, 635/667 nm fluorescence (AID 1099); conditions: higher = more signal;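 note: score merges 667nm spot fluorescence with signal to noise across triplicate slides; reference of the scale not given here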
[13] = small-molecule microarray binders of probe aCHRDL2, primary screen, biochemical, biotinylated probe, 635/667 nm fluorescence (AID 1100); conditions: higher = more signal
[14] = splicing luciferase reporter signal modulators, primary screen, spliceosome inhibition project, cell-based, HEK293, splice +/- reporter (AID 1101); conditions: luminescence, 24 h, higher = more signal, called active from +8 up or from −8 down;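 note: HEK293 cells carrying a splicing-competent luciferase reporter gene; test concentration not given here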
[15] = biological target: Fibroblast growth factor 10 (Homo sapiens) (UniProt O15520); experiment: FGF10 binders on small-molecule microarrays, primary screen, biochemical, small-molecule microarray, 635 nm fluorescence (AID 1102); conditions: FGF10 binding, fluorescence 635 nm, higher = more signal
[16] = tested on: glycogen synthase kinase-3 (GSK3A per assay name; protocol says GSK3B); experiment: GSK3 binders on small-molecule microarrays, primary screen, biochemical, small-molecule microarray, 635 nm fluorescence, GSK3A (AID 1103); conditions: small-molecule microarray binding, fluorescence 635 nm; higher = more signal; note: the record names both GSK3A and GSK3B
[17] = biological target: Epidermal growth factor receptor (Homo sapiens) (UniProt P00533); experiment: EGFR binders on small-molecule microarrays, primary screen, biochemical, small-molecule microarray, 635 nm fluorescence (AID 1104); conditions: EGFR binding, higher = more signal;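 note: score merges 667 nm emission intensity with spot signal to noise over triplicate slides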
[18] = biological target: Follistatin-related protein 3 (Homo sapiens) (UniProt O95633); experiment: FSTL3 binders on small-molecule microarrays, primary screen, biochemical, small-molecule microarray, 635 nm fluorescence (AID 1105); conditions: FSTL3 binding, higher = more signal;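 note: score merges emission near 667 nm and signal to noise per printed spot across three slides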
[19] = biological target: Dickkopf-related protein 1 (Homo sapiens) (UniProt O94907); experiment: DKK1 binders on small-molecule microarrays, primary screen, biochemical, small-molecule microarray, 635 nm fluorescence scan (AID 1106); conditions: DKK1 binding, higher = more signal;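 note: score merges emission near 667 nm with signal to noise over three replicate slides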
[20] = tested on: Inhibin beta A chain (activin A); experiment: INHBA (activin A) binders on microarrays, primary screen, biochemical, small-molecule microarray, 635 nm fluorescence scan (AID 1107); conditions: small-molecule microarray binding, higher = more signal;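 note: mouse activin A protein probed at 4.33 µg/mL on printed slides; score merges bound-protein fluorescence near 667 nm with spot signal-to-noise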

Follistatin-related protein 3 (Homo sapiens), sequence (O95633 whole entry, looked up): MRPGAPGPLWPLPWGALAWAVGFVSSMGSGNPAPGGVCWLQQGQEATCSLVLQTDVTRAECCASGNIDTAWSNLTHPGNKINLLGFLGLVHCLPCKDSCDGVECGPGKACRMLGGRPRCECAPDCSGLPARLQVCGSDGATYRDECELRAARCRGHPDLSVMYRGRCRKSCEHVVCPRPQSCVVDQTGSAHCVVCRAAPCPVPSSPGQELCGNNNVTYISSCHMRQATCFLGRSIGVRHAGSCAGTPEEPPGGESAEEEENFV
Dickkopf-related protein 1 (Homo sapiens), sequence (O94907 whole entry, looked up): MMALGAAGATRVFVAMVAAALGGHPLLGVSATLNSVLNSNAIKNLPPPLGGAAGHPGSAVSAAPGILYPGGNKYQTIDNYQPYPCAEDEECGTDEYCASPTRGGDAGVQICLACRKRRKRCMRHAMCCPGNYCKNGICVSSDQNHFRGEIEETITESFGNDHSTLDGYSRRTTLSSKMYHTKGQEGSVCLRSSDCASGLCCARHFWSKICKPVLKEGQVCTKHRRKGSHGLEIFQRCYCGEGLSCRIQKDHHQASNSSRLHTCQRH
Fibroblast growth factor 10 (Homo sapiens), sequence (O15520 whole entry, looked up): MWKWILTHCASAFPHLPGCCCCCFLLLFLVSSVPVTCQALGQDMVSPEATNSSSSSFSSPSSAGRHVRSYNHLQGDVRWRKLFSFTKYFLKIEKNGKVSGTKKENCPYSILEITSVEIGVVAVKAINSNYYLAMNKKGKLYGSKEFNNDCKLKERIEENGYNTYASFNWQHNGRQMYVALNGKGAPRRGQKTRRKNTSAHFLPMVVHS
Torsin-1A-interacting protein 2 (Homo sapiens), sequence (Q8NFQ8 whole entry, looked up): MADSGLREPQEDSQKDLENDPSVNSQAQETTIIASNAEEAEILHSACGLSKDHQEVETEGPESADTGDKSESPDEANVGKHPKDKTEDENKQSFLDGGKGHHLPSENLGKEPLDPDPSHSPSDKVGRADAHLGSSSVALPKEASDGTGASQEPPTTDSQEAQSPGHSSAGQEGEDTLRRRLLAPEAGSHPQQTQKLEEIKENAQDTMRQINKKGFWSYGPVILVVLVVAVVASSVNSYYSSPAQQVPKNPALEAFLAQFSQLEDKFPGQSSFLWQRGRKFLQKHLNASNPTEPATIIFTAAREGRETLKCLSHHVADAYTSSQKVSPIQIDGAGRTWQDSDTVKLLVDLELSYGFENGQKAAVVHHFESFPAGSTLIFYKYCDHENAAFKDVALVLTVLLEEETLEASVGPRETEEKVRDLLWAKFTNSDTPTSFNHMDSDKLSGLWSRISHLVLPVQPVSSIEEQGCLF
Neurogenic locus notch homolog protein 3 (Homo sapiens), sequence (Q9UM47 whole entry, looked up): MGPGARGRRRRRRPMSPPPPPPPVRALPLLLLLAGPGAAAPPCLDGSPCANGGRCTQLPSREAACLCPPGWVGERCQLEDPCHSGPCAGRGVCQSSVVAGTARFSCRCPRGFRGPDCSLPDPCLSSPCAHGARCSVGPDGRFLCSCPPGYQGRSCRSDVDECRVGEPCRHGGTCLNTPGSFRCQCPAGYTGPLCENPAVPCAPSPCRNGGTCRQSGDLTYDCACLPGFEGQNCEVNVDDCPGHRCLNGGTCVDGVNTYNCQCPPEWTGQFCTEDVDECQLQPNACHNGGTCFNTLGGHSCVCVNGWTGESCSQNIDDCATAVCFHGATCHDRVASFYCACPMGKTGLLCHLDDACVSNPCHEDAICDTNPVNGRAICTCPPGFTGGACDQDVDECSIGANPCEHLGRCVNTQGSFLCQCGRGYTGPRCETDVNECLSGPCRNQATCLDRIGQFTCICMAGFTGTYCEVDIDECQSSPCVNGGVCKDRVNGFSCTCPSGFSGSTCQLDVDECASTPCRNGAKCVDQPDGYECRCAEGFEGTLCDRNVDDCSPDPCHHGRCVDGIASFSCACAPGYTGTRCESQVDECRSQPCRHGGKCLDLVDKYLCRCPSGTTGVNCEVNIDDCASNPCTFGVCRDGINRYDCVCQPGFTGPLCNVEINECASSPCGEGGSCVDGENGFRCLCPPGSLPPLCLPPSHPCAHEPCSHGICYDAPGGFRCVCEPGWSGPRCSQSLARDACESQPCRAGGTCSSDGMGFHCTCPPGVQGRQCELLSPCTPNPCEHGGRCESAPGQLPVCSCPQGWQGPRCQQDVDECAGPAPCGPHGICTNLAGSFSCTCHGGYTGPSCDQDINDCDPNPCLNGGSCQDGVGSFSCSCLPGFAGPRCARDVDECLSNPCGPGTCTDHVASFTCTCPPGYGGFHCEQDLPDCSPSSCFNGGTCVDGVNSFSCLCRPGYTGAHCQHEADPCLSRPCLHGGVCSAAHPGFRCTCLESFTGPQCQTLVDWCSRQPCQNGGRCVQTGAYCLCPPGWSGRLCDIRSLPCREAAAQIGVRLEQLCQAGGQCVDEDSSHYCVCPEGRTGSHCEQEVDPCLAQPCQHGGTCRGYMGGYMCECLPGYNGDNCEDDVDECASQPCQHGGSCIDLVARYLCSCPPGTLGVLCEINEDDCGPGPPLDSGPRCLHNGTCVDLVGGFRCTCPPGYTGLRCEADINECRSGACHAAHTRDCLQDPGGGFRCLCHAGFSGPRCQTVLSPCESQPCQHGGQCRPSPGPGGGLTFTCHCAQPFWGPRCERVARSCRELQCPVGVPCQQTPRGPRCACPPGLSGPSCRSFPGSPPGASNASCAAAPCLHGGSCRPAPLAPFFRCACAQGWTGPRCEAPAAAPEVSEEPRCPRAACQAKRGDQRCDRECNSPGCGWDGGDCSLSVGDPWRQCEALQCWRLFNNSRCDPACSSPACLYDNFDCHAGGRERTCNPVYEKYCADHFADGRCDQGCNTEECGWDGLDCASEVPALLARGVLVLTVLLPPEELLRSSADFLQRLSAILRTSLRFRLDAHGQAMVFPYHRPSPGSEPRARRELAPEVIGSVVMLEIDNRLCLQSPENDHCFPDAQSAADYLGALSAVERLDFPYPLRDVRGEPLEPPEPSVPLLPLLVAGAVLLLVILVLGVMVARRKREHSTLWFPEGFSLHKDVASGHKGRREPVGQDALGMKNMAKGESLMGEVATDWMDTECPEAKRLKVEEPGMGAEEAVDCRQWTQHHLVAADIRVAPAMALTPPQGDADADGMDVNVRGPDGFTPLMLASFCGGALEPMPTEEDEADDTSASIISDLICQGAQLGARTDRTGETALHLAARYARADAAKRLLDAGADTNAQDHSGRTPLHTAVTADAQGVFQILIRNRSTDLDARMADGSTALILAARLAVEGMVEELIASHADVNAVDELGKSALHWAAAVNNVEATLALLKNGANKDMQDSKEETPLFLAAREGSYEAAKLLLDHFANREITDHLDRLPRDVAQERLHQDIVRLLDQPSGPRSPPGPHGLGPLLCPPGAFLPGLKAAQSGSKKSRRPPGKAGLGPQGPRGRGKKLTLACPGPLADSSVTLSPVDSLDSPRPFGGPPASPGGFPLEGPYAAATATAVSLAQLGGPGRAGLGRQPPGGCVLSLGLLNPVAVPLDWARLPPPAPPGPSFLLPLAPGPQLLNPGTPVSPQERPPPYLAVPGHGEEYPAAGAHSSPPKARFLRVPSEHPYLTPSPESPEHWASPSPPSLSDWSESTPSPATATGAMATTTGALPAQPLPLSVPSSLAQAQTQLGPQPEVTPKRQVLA
Epidermal growth factor receptor (Homo sapiens), sequence (P00533 whole entry, looked up): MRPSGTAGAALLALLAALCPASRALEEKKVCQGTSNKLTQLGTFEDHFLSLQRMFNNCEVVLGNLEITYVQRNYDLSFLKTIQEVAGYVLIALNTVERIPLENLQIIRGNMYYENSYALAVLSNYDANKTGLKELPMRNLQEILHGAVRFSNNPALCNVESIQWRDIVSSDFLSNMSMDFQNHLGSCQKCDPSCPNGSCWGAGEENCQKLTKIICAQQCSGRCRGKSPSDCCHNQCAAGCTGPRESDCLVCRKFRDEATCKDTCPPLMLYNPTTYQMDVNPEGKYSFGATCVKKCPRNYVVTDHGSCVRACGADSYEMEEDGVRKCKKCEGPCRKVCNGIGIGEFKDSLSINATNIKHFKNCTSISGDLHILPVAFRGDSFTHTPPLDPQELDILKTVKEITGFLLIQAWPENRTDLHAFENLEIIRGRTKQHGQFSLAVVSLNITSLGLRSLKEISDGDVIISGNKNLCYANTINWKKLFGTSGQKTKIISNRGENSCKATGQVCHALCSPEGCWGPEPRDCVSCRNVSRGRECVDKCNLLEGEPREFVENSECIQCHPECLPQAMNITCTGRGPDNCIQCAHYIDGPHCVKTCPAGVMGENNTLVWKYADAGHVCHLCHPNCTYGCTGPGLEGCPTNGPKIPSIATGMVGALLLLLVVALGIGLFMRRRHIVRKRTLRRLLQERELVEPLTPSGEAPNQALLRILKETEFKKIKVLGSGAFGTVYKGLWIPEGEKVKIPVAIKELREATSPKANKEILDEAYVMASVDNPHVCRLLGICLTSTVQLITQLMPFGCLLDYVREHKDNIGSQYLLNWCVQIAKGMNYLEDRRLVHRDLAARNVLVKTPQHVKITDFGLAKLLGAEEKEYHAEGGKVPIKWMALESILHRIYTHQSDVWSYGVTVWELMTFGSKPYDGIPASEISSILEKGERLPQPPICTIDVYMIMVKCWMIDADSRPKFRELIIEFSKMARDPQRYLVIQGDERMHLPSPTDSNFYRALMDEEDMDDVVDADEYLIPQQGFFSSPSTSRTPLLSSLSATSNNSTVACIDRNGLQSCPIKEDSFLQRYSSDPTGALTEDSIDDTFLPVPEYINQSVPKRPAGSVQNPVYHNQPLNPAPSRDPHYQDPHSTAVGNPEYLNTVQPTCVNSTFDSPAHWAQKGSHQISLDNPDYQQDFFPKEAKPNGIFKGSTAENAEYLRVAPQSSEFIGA

| Compound | composite z-score [1] | z-score [2] | z-score [3] | z-score [4] | composite z-score [5] | z-score [6] | composite z-score [7] | composite z-score [8] | composite z-score [9] | composite z-score [10] | composite z-score [11] | composite z-score [12] | composite z-score [13] | z-score [14] | composite z-score [15] | composite z-score [16] | composite z-score [17] | composite z-score [18] | composite z-score [19] | composite z-score [20] |
| --- | --- | --- | --- | --- | --- | --- | --- | --- | --- | --- | --- | --- | --- | --- | --- | --- | --- | --- | --- | --- |
| C[C@H]1C2[C@H](Cc3ccccc3)NC(=O)[C@]23C(=O)NCC(=O)N2CCC[C@H]2C(=O)NC/C=C/CCC/C=C/C3[C@@H]2O[C@]12C (stereo not given in full) | -1.33 | 0.291 (inactive) | -0.0836 (inactive) | -0.0152 (inactive) | -1.02 | 1.51 (inactive) | -0.18 | -0.627 | -0.508 | -0.278 | 0.38 | -0.398 | -0.269 | -0.0803 (inactive) | -0.568 | -1.26 | -0.681 | -0.618 | -0.233 | 1.55 |
| CC(C)[Si](C#CCCCC#N)(O[C@H](c1ccccc1)c1cn(Cc2cccc(Cl)c2)nn1)C(C)C | 1.52 | -0.135 (inactive) | -0.483 (inactive) | -3.21 (inactive) | 1.42 | 1.79 (inactive) | 0.0322 | 0.342 | 1.13 | 0.0363 | 0.397 | -0.0654 | -0.594 | -1.64 (inactive) | 0.483 | 1.18 | 0.376 | 1.11 | 0.968 | -0.018 |
| CC1CC/C=C\[C@H]2OC34C=CCN(c5ccc6ccccc6c5)C(=O)[C@H]3N(CCO)C(=O)[C@@H]4C2C(=O)O1 (stereo not given in full) | 0.229 | -0.646 (inactive) | -1.4 (inactive) | -0.764 (inactive) | 2.07 | 0.764 (inactive) | 0.314 | -1.11 | 0.521 | -0.123 | 1.76 | -0.122 | 0.915 | -0.538 (inactive) | -0.681 | -0.844 | -1.13 | -0.391 | -1.02 | 0.838 |
| O=C1[C@H]2C=C(Br)[C@H](C[C@@H]2OCCCCCCO)[C@@]12CO2 | -0.729 | 0.335 (inactive) | -1.29 (inactive) | 1.32 (inactive) | -0.283 | -1.74 (inactive) | 0.0183 | 0.387 | -0.615 | -0.131 | 1.21 | -0.142 | -0.0272 | 0.428 (inactive) | -0.117 | -0.363 | -0.0491 | -0.154 | -0.0712 | 1.61 |
| C=C(C(=O)CC[C@H](OC(C)=O)c1ccccc1OCCO)C(C)C | 0.316 | -25 (active) | -20.2 (active) | -4.35 (inactive) | -0.808 | 0.43 (inactive) | -0.232 | 0.657 | 0.0937 | -0.188 | 0.78 | -0.287 | 0.006 | -1.94 (inactive) | 1.28 | -1.29 | -0.803 | -0.226 | -0.284 | -0.139 |
